Legend:
[1] = system: Vero E6 infected with SARS-CoV-2; assay: morphology score (similarity to uninfected cells); higher = more like uninfected cells; settings: 24 h
[2] = system: Vero E6 infected with SARS-CoV-2; assay: SARS-CoV-2 infection rate relative to infected DMSO; higher = more infection, active = 60 or less; settings: 24 h

Compound: CC1(C)S[C@@H]2[C@H](NC(=O)[C@H](N)c3ccc(O)cc3)C(=O)N2[C@H]1C(=O)O [amoxicillin] (10 µM)
- morphology score [1]: -0.146
- SARS-CoV-2 infection rate [2]: 102% (inactive)

Compound: Nc1ncnc2c1C(=O)N(c1ccc([C@H]3CC[C@H](CC(=O)O)CC3)cc1)CCO2 (10 µM)
- morphology score [1]: 0.118
- SARS-CoV-2 infection rate [2]: 92.5% (inactive)

Compound: Cc1cc(O)c2c(=O)c3c(O)cc(O)c4c5c(O)cc(O)c6c(=O)c7c(O)cc(C)c8c1c2c(c34)c(c78)c65 [hypericin] (10 µM)
- morphology score [1]: -0.152
- SARS-CoV-2 infection rate [2]: 114% (inactive)

Compound: COc1ccccc1CC(=N)N1C[C@@H]2C(=O)CCC(c3ccccc3)(c3ccccc3)[C@@H]2C1 (10 µM)
- morphology score [1]: -0.184
- SARS-CoV-2 infection rate [2]: 110% (inactive)

Compound: Cc1ccc([N+](=O)[O-])cc1S(=O)(=O)N(C)C (10 µM)
- morphology score [1]: 0.0445
- SARS-CoV-2 infection rate [2]: 97% (inactive)

Compound: Cc1cn([C@H]2O[C@@H](CO)[C@H](O)[C@H]2F)c(=O)[nH]c1=O [clevudine] (10 µM)
- morphology score [1]: -0.0291
- SARS-CoV-2 infection rate [2]: 107% (inactive)

Compound: N=C(N)NC(=N)NCCc1ccccc1 [phenformin] (10 µM)
- morphology score [1]: 0.0321
- SARS-CoV-2 infection rate [2]: 110% (inactive)

Compound: CO/N=C(\C(=O)N[C@@H]1C(=O)N2C(C(=O)[O-])=C(C[N+]3(C)CCCC3)CS[C@H]12)c1csc(N)n1 [cefepime] (10 µM)
- morphology score [1]: 0.0622
- SARS-CoV-2 infection rate [2]: 114% (inactive)

Compound: CC1(CN2CCC(n3c(=O)[nH]c4ccccc43)CC2)OCc2ccccc2-n2cccc21 (stereo not given) [zaldaride] (10 µM)
- morphology score [1]: -0.152
- SARS-CoV-2 infection rate [2]: 112% (inactive)

Compound: OC[C@@H](O)[C@@H](O)[C@H](O)[C@@H](O)CO [sorbitol] (10 µM)
- morphology score [1]: -0.0534
- SARS-CoV-2 infection rate [2]: 110% (inactive)

Compound: CC(=O)N(c1onc(C)c1C)S(=O)(=O)c1ccc(N)cc1 [sulfisoxazole-acetyl] (10 µM)
- morphology score [1]: 0.179
- SARS-CoV-2 infection rate [2]: 91% (inactive)

Compound: O=C1CCCC(=O)C1C(=O)c1ccc(C(F)(F)F)cc1[N+](=O)[O-] [nitisinone] (10 µM)
- morphology score [1]: 0.0537
- SARS-CoV-2 infection rate [2]: 110% (inactive)

Compound: CNCCCN1c2ccccc2CCc2ccccc21 [desipramine] (10 µM)
- morphology score [1]: 0.212
- SARS-CoV-2 infection rate [2]: 81% (inactive)

Compound: Cc1nc(=O)c2cc(CN(C)c3ccc(C(=O)N[C@@H](CCC(=O)O)C(=O)O)s3)ccc2[nH]1 [raltitrexed] (0.833333 µM)
- morphology score [1]: -0.207
- SARS-CoV-2 infection rate [2]: 104% (inactive)

Compound: BrC1C(Br)C(Br)C(Br)C(Br)C1Br (stereo not given) [1,2,3,4,5,6-hexabromocyclohexane] (10 µM)
- morphology score [1]: 0.416
- SARS-CoV-2 infection rate [2]: 85% (inactive)

Compound: C/C=C1/[C@H](O[C@@H]2O[C@H](CO)[C@@H](O)[C@H](O)[C@H]2O)OC=C(C(=O)OC)[C@H]1CC(=O)OCCc1ccc(O)c(O)c1 [oleuropein] (10 µM)
- morphology score [1]: -0.0158
- SARS-CoV-2 infection rate [2]: 112% (inactive)

Compound: OC(c1ccccc1)C1CCN(CCc2ccccc2)CC1 (stereo not given) (10 µM)
- morphology score [1]: -0.103
- SARS-CoV-2 infection rate [2]: 106% (inactive)

Compound: CC(=O)Nc1ccc(OCC(O)CNC(C)C)cc1 (stereo not given) [practolol] (10 µM)
- morphology score [1]: -0.0762
- SARS-CoV-2 infection rate [2]: 106% (inactive)

Compound: CN1C(=O)C(F)=C[C@]2(C)[C@H]3CC[C@]4(C)[C@@H](C(=O)NCc5nc6cccnc6[nH]5)CC[C@H]4[C@@H]3CC[C@@H]12 (10 µM)
- morphology score [1]: 0.0239
- SARS-CoV-2 infection rate [2]: 100% (inactive)

Compound: CC(C)(C)NCC(O)c1cc(Cl)c(N)c(C(F)(F)F)c1 (stereo not given) [mabuterol] (10 µM)
- morphology score [1]: -0.0501
- SARS-CoV-2 infection rate [2]: 107% (inactive)

Compound: COc1ccc(CNC(=O)c2cc(-c3cncc(C)c3)ncc2-c2nccs2)nc1OC (10 µM)
- morphology score [1]: -0.0112
- SARS-CoV-2 infection rate [2]: 100% (inactive)

Compound: COc1cccc(CN(C(=O)CC(C)(C)C)[C@H]2C[C@@H](C(=O)N3CCNCC3)N(Cc3ccc4c(c3)OCO4)C2)c1 (10 µM)
- morphology score [1]: 0.0543
- SARS-CoV-2 infection rate [2]: 102% (inactive)

Compound: CCN(CC)CCOc1ccc(C(O)(Cc2ccc(Cl)cc2)c2ccc(C)cc2)cc1 (stereo not given) [Triparanol] (0.833333 µM)
- morphology score [1]: 0.0848
- SARS-CoV-2 infection rate [2]: 77.5% (inactive)

Compound: COc1c2ccoc2cc2oc(=O)ccc12 [bergapten] (10 µM)
- morphology score [1]: 0.0727
- SARS-CoV-2 infection rate [2]: 108% (inactive)

Compound: Nc1nc(NC2CC2)c2ncn([C@H]3C=C[C@@H](CO)C3)c2n1 (10 µM)
- morphology score [1]: 0.0446
- SARS-CoV-2 infection rate [2]: 102% (inactive)

Compound: CC(=O)N(O)C/C=C/c1cccc(Oc2ccccc2)c1 (10 µM)
- morphology score [1]: 0.0937
- SARS-CoV-2 infection rate [2]: 97.5% (inactive)

Compound: Clc1ccc(N/N=C(\c2ccccc2)c2ccccn2)nc1 (10 µM)
- morphology score [1]: 0.0534
- SARS-CoV-2 infection rate [2]: 103% (inactive)

Compound: OCc1ccccc1O [salicyl-alcohol] (10 µM)
- morphology score [1]: -0.0183
- SARS-CoV-2 infection rate [2]: 106% (inactive)

Compound: CC(NC(=O)c1ccccc1/N=C/c1c(O)ccc2ccccc12)c1ccccc1 (stereo not given) [sirtinol] (10 µM)
- morphology score [1]: 0.0701
- SARS-CoV-2 infection rate [2]: 99% (inactive)

Compound: CCN(CC)CCOc1ccc(Cc2ccccc2)cc1 (10 µM)
- morphology score [1]: 0.39
- SARS-CoV-2 infection rate [2]: 71% (inactive)

Compound: Clc1ccc(Cn2c(CN3CCCC3)nc3ccccc32)cc1 [clemizole] (10 µM)
- morphology score [1]: 0.153
- SARS-CoV-2 infection rate [2]: 103% (inactive)

Compound: CCn1cc(C(=O)O)c(=O)c2cc(F)c(N3CCNC(C)C3)c(F)c21 (stereo not given) [lomefloxacin] (10 µM)
- morphology score [1]: 0.0917
- SARS-CoV-2 infection rate [2]: 96.5% (inactive)

Compound: N#Cc1ccc(C(c2ccc(C#N)cc2)n2cncn2)cc1 [letrozole] (10 µM)
- morphology score [1]: 0.138
- SARS-CoV-2 infection rate [2]: 102% (inactive)

Compound: O=C1NC(=O)/C(=C/c2cccc(C(F)(F)F)c2)S1 (10 µM)
- morphology score [1]: 0.00293
- SARS-CoV-2 infection rate [2]: 106% (inactive)

Compound: CCCN(CC1CC1)c1nc(C)nc(Nc2c(Cl)cc(Cl)cc2Cl)c1Cl (10 µM)
- morphology score [1]: 0.143
- SARS-CoV-2 infection rate [2]: 102% (inactive)

Compound: CNc1ccc([N+](=O)[O-])cc1-n1cnc(-c2ccc(C(F)(F)F)cc2)c1 (10 µM)
- morphology score [1]: 0.117
- SARS-CoV-2 infection rate [2]: 97% (inactive)

Compound: COc1ccc(-c2ccc3ncc4c(c3c2)n(-c2ccc(N3CCNCC3)c(C(F)(F)F)c2)c(=O)n4C)cn1 (0.833333 µM)
- morphology score [1]: 0.115
- SARS-CoV-2 infection rate [2]: 104% (inactive)

Compound: C[C@@H]1C[C@H]2[C@@H]3CCC4=CC(=O)C=C[C@]4(C)[C@@]3(F)[C@@H](O)C[C@]2(C)[C@H]1C(=O)CO [desoximetasone] (10 µM)
- morphology score [1]: 0.067
- SARS-CoV-2 infection rate [2]: 91% (inactive)

Compound: N=C1CCCN1Cc1[nH]c(=O)[nH]c(=O)c1Cl [tipiracil] (10 µM)
- morphology score [1]: -0.0802
- SARS-CoV-2 infection rate [2]: 106% (inactive)

Compound: CCCCCOC(=O)Nc1nc(=O)n([C@@H]2O[C@H](C)[C@@H](O)[C@H]2O)cc1F [capecitabine] (10 µM)
- morphology score [1]: -0.208
- SARS-CoV-2 infection rate [2]: 114% (inactive)

Compound: CCCCCCCCNC(C)C(O)c1ccc(SC(C)C)cc1 (stereo not given) [suloctidil] (10 µM)
- morphology score [1]: 0.834
- SARS-CoV-2 infection rate [2]: 21.5% (active)

Compound: O=C(NO)c1ccc2[nH]c(=O)c(CCCc3ccccc3)nc2c1 (10 µM)
- morphology score [1]: -0.0251
- SARS-CoV-2 infection rate [2]: 100% (inactive)

Compound: COc1ccc2c(c1)C(C(=O)N(Cc1ccc(N(C)C)cc1)c1ccc(C(C)C)cc1)CCC2 (stereo not given) (10 µM)
- morphology score [1]: 0.106
- SARS-CoV-2 infection rate [2]: 85.5% (inactive)

Compound: CCCOc1ccc2[nH]c(NC(=O)OC)nc2c1 [oxibendazole] (10 µM)
- morphology score [1]: -0.158
- SARS-CoV-2 infection rate [2]: 118% (inactive)

Compound: O=C(CSc1nc2c(c(=O)n1-c1ccccc1)SCC2)Nc1ccc(-c2ccccc2)cn1 (10 µM)
- morphology score [1]: 0.109
- SARS-CoV-2 infection rate [2]: 112% (inactive)

Compound: O=C(NCC(=O)N1CCCC1)Nc1ccc2cnccc2c1 (10 µM)
- morphology score [1]: 0.182
- SARS-CoV-2 infection rate [2]: 98% (inactive)

Compound: COc1cc(F)c(C(C)C)cc1-c1ccc(C(F)(F)F)cc1CN1C(=O)O[C@H](c2cc(C(F)(F)F)cc(C(F)(F)F)c2)[C@@H]1C [anacetrapib] (10 µM)
- morphology score [1]: 0.116
- SARS-CoV-2 infection rate [2]: 106% (inactive)

Compound: CC(C)C[C@@H](N)C1(c2ccc(Cl)cc2)CCC1 (10 µM)
- morphology score [1]: -0.0886
- SARS-CoV-2 infection rate [2]: 116% (inactive)

Compound: CC(=O)O[C@@H]1C[C@H]2C(C)(C)C(=O)C=C[C@]2(C)[C@H]2CC[C@@]3(C)[C@H](c4ccoc4)OC(=O)[C@H]4O[C@]43[C@@]21C [gedunin] (10 µM)
- morphology score [1]: 0.145
- SARS-CoV-2 infection rate [2]: 106% (inactive)

Compound: COc1cccc(OC)c1OCCNC[C@H]1COc2ccccc2O1 (10 µM)
- morphology score [1]: 0.138
- SARS-CoV-2 infection rate [2]: 108% (inactive)

Compound: O=C(O)[C@H](O)[C@@H](O)[C@H](O[C@@H]1O[C@H](CO)[C@H](O)[C@H](O)[C@H]1O)[C@H](O)CO [maltobionic-acid] (10 µM)
- morphology score [1]: 0.138
- SARS-CoV-2 infection rate [2]: 92.5% (inactive)

Compound: c1ccc2c(-c3cnn4cc(-c5ccc(N6CCNCC6)cc5)cnc34)ccnc2c1 (10 µM)
- morphology score [1]: -0.0877
- SARS-CoV-2 infection rate [2]: 108% (inactive)

Compound: CC(C)(C)NCc1cc(Nc2ccnc3cc(Cl)ccc23)c2c(c1O)CCCC2 [naphthoquine-phosphate] (10 µM)
- morphology score [1]: 0.103
- SARS-CoV-2 infection rate [2]: 109% (inactive)

Compound: NCCCC[C@@H]1NC(=O)[C@@H](Cc2c[nH]c3ccccc23)NC(=O)[C@H](c2ccccc2)NC(=O)[C@@H]2C[C@@H](OC(=O)NCCN)CN2C(=O)[C@H](Cc2ccccc2)NC(=O)[C@H](Cc2ccc(OCc3ccccc3)cc2)NC1=O [pasireotide] (10 µM)
- morphology score [1]: -0.0469
- SARS-CoV-2 infection rate [2]: 104% (inactive)

Compound: CCOC(=O)C1=C(C)NC(C)=C(C(=O)OC)[C@@H]1c1cccc([N+](=O)[O-])c1 (racemic) [nitrendipine] (10 µM)
- morphology score [1]: -0.062
- SARS-CoV-2 infection rate [2]: 112% (inactive)

Compound: CC1(C)O[C@@H]2C[C@H]3[C@@H]4CCC5=CC(=O)C=C[C@]5(C)[C@H]4[C@@H](O)C[C@]3(C)[C@]2(C(=O)CO)O1 [desonide] (10 µM)
- morphology score [1]: 0.0066
- SARS-CoV-2 infection rate [2]: 107% (inactive)

Compound: NC(=O)c1cccnc1 [nicotinamide] (10 µM)
- morphology score [1]: 0.026
- SARS-CoV-2 infection rate [2]: 108% (inactive)

Compound: CN1CCC[C@@H]1CCO[C@](C)(c1ccccc1)c1ccc(Cl)cc1 [clemastine] (10 µM)
- morphology score [1]: 0.677
- SARS-CoV-2 infection rate [2]: 26.5% (active)

Compound: COc1cc2c(NC3CCN(C4CCCCC4)CC3)nc(N3CCCN(C(C)C)CC3)nc2cc1OCCCN1CCCCC1 (10 µM)
- morphology score [1]: 0.458
- SARS-CoV-2 infection rate [2]: 52% (active)

Compound: O=c1cc(-c2ccc(O)c(O)c2)oc2cc(O)cc(O)c12 [luteolin] (10 µM)
- morphology score [1]: 0.167
- SARS-CoV-2 infection rate [2]: 110% (inactive)

— the supplement of paper PMC13380429
